Only a selection was taken, and hits are over-represented in it overall.
UDG counterscr – counter-screen for AID inhibitors: uracil-DNA glycosylase inhibition; Potency, µM (highest dose often 115 µM), for the others: at the top dose activity change, negative = inhibition, hits mostly inhibitors; 91,000 compounds, 0.14% hits; FRET deamination/UDG coupled assay, UDG read, 4 h; further: potency means the concentration at half of the fitted maximal effect; on the % scale 0 is the no-effect control and ±100 the full control effect; nearly all actives have a fitted effect of over 65% in size
DRV1 agonist – GPR32 (DRV1) agonism, beta-arrestin recruitment. O75388. activation, % at 76.9 µM. AID 1346428. 48,000 compounds, 2.5% hits. CHO-K1 GPR32 beta-arrestin PathHunter luminescence, 90 min; zero percent set by DMSO-only wells;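 active means activation of at least 60% and not above a set upper limit, about 1 call in 100 departs from these limits; inconclusive means activation of 40% to 60%, or above that upper limit; inactive means activation under 40%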; further: 0% is about no effect
Target sequence (O75388 whole entry, looked up): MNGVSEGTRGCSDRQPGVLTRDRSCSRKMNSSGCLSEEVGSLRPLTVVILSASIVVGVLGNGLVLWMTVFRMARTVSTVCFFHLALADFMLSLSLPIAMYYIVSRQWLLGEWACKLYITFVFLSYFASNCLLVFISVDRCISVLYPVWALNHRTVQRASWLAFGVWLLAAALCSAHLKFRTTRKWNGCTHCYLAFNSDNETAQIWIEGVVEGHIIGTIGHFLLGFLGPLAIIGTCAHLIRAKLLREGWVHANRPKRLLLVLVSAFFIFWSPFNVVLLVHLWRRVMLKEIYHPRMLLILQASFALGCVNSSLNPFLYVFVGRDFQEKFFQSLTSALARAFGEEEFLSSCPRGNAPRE
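Luminescent readout of beta-Gal complementation quantifies ligand-induced beta-arrestin association with GPR32 in CHO-K1 cells; 90 min compound incubation at 37 °C, detection 1 h at room temperature.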
AID inh – inhibitors of human activation induced cytidine deaminase; Q9GZX7; AID 1347428; 91,000 compounds, 0.32% hits; AID deamination FRET fluorescence, UDG-coupled, 4 h; Potency, µM (top dose mostly 115 µM), hits mostly inhibitors; further: potency means the concentration at half of the fitted maximal effect; on the % scale 0 is the no-effect control and ±100 the full control effect; nearly all actives have a fitted effect of over 25% in size
Target sequence (Q9GZX7 whole entry, looked up): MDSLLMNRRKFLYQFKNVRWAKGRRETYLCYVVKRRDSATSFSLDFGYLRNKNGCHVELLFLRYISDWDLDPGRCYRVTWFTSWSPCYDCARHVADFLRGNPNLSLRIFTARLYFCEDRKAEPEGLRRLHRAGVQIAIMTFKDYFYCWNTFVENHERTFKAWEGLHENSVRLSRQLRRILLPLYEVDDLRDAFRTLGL
* = called active by the depositor; [ ] = remark or other dose. Unless noted, the call rests on the fitted dose curve; in most records, active means well fitted curve in the direction sought with a large enough effect; inconclusive means small, poorly fitted or top-dose-only effect, or another doubt; inactive means no such curve, though single readings can be large; an effect the other way counts as inactive or inconclusive.

For COc1ccc(C(=O)C(C)Oc2ccc(C)c(C)c2)cc1 (configuration not stated) the results were UDG counterscr -16% and AID inh inactive.
For Cc1cccc(NC(=O)CSc2nc(C)c(Cc3ccccc3)c(=O)[nH]2)c1 the results were UDG counterscr 2%, DRV1 agonist 68* and AID inh inactive.
Cc1[nH]c2cc3c(-c4ccccc4)cc(-c4ccccc4)nc3cc2c1C was read as UDG counterscr 40% and AID inh inactive.
`Cc1n[nH]c(C)c1S(=O)(=O)N1CCCC(C(=O)Nc2ccc(Cl)cc2)C1` (configuration not stated) gave UDG counterscr inconclusive, DRV1 agonist 107* and AID inh inconclusive.
COc1ccc(C2Nc3ccccc3-n3c(-c4ccccc4)c4c(=O)n(C)c(=O)n(C)c4c32)cc1 (configuration not stated) was read as UDG counterscr inconclusive, DRV1 agonist 0 and AID inh inconclusive.
`CC1=C(C(=O)OC2CCCC2)C(c2ccccc2Cl)CC(=O)N1` (configuration not stated) gave UDG counterscr -3%, DRV1 agonist -21 and AID inh inactive.
O=C(CN1C(=O)COc2ccc(S(=O)(=O)NC3CCCC3)cc21)Nc1ccc(Cl)cc1 was read as UDG counterscr -4%[57.5 µM], DRV1 agonist 104* and AID inh inactive.
CCc1ccc(NC(=O)Cn2nnc(-c3ccccc3N)n2)cc1 was read as UDG counterscr 4%, DRV1 agonist 62* and AID inh inactive.
Screening CCOC(=O)/C(C#N)=C/c1cc(Br)ccc1OCc1c(F)cccc1Cl returned UDG counterscr -8% and AID inh inactive.
`Cc1ccc(Nc2cc(-c3ccccc3)nc(C)n2)cc1` gave UDG counterscr -21%, DRV1 agonist -6 and AID inh inconclusive.
For Nc1ccccc1C(=O)NCCc1ccccc1 the results were UDG counterscr -1% and AID inh inactive.
`CCn1cc(C(=O)NCCc2ccc(OC)c(OC)c2)c(=O)c2cc(S(=O)(=O)N3CCCCCC3)ccc21` gave UDG counterscr -15%, DRV1 agonist 3 and AID inh inactive.
Cc1cccc(-c2nc(CCNC(=O)Cc3ccc(F)cc3)cs2)c1 was read as UDG counterscr -2%[57.5 µM], DRV1 agonist -16 and AID inh inactive.
Screening COc1ccc(OC)c(NC(=O)Cn2c(=O)n(Cc3ccco3)c(=O)c3cc(OC)c(OC)cc32)c1 returned UDG counterscr -13%, DRV1 agonist 20 and AID inh inactive.
For COc1cc(C(=O)Nc2ccc3oc(-c4ccc(F)cc4)cc(=O)c3c2)cc(OC)c1OC the results were UDG counterscr 1% and AID inh inactive.
For CC1CCCCN1C(C)CNC(=S)Nc1ccc(Cl)cc1Cl (configuration not stated) the results were UDG counterscr -1% and AID inh inactive.
For Cc1ccc(NC(=O)Cn2nc(C(F)(F)F)c3c2CCCC3)cc1 the results were UDG counterscr -27%, DRV1 agonist 77* and AID inh inconclusive.
CN(Cc1nc2ccsc2c(=O)[nH]1)C(=O)c1cnn(-c2ccc(Cl)cc2)c1 was read as UDG counterscr -2% and AID inh inactive.
`Clc1ccc(-c2noc3ncnc(NCCc4ccccc4)c23)cc1` gave UDG counterscr -10%, DRV1 agonist 23 and AID inh 25µM*.
Screening O=C(CCSc1ccc(Cl)cc1)Oc1ccc2ccc(=O)oc2c1 returned UDG counterscr -1% and AID inh inactive.
COc1cccc(C(=O)Nc2cccc(-c3nc4ncccn4c3C)c2)c1 was read as UDG counterscr -2%, DRV1 agonist 61* and AID inh inactive.
For Nc1cc(C(=O)OCc2cccc(F)c2F)ccc1Cl the results were UDG counterscr 5% and AID inh inactive.
`Cc1ccc(CNC(=O)C2CCN(S(=O)(=O)/C=C/c3ccccc3)CC2)cc1` gave UDG counterscr -9% and AID inh inactive.
O=[N+]([O-])c1ccc(/C=N\O)o1 was read as DRV1 agonist 22.
For O=C(Nc1cccc2cccnc12)C(c1ccccc1)c1ccccc1 the results were UDG counterscr 89µM* and AID inh inactive.
`COc1ccc(CNc2oc(/C=C/c3cccc(OC)c3)nc2C#N)cc1` gave UDG counterscr 89µM*, DRV1 agonist -3 and AID inh inactive.
Screening CC(=O)C1(C)CC2(CC(COCC(C)C)OC2=O)C(=O)O1 (configuration not stated) returned UDG counterscr -6% and AID inh inactive.
Screening CCN(CC)C(=O)c1sc2c(c1C)c(=O)n(-c1ccc(Cl)c(Cl)c1)c(=O)n2Cc1cc(=O)n2ccccc2n1 returned UDG counterscr inconclusive, DRV1 agonist -16 and AID inh 89µM*.
Screening COc1cccc(NC(=O)c2c(C)nn(-c3cccc(C)c3)c2-n2cccc2)c1 returned UDG counterscr 45%, DRV1 agonist -16 and AID inh inconclusive.
Screening COc1cc(NC(=O)COCc2cc(-c3ccc4c(c3)OCO4)on2)cc(OC)c1 returned UDG counterscr inconclusive, DRV1 agonist -12 and AID inh inactive.
Screening CCOc1ccc2c(c1)O/C(=C\c1ccc(OS(C)(=O)=O)c(OC)c1)C2=O returned UDG counterscr 1% and AID inh inactive.
Cc1ccc(-c2csc(Nc3ccc(N(C)C)cc3)n2)cc1 was read as UDG counterscr 6% and AID inh inactive.
Nc1nc(N2CCN(Cc3ccccc3Cl)CC2)c2[nH]cnc2n1 was read as UDG counterscr 3% and AID inh inactive.
For CCOc1ccc(C(=O)CCC(=O)OCC(=O)c2ccccc2Br)cc1 the results were UDG counterscr -3% and AID inh inactive.
`CN(CC(=O)Nc1ccccc1C(F)(F)F)C1CCc2ccccc21` (configuration not stated) gave UDG counterscr 1% and AID inh inactive.
Screening CCn1c(=O)cc(SCC(=O)NCCc2cccc(C)c2)c2ccccc21 returned UDG counterscr -24%, DRV1 agonist 97* and AID inh inactive.
COc1ccccc1NC(=O)Nc1nnc(N(C)C2CCCCC2)s1 was read as UDG counterscr 2% and AID inh inactive.
CC(C)OC(=O)c1cc(C(=O)O)c(C(=O)OC(C)C)cc1C(=O)O was read as UDG counterscr -5% and AID inh inactive.
`COc1ccc(C(=O)Oc2cc(C)ccc2Cl)cc1OC` gave UDG counterscr 10% and AID inh inactive.
`CN(C)c1ccc(C(=C2C=CC(=[N+](C)C)C=C2)c2ccccc2)cc1` gave DRV1 agonist 95*.
For Cc1cccc(NC(=O)CSc2nc(-c3cccs3)nc3cc(=O)[nH]n23)c1 the results were UDG counterscr 15%, DRV1 agonist -22 and AID inh inactive.
`O=C(Nc1nc2n(n1)C(c1ccccc1)C=C(c1ccc(Cl)cc1)N2)c1ccco1` (configuration not stated) gave UDG counterscr 14%, DRV1 agonist -2 and AID inh inactive.
`Cc1ccc(C(=O)Nc2ccccc2C(F)(F)F)c(Cl)c1` gave UDG counterscr -2% and AID inh inactive.

Assay outcomes (PubChem)
